# Reference: PubChem BioAssay AID624418 (National Center for Advancing Translational Sciences (NCATS), 2012)
# In all, about 410,000 compounds went through this assay and about 530 (0.13%) were called active. Not shown: some 5% with an inconclusive outcome. Only a selection was taken, and actives are over-represented in it overall. Unmarked numbers belong to inactive results. Calls come from the whole dose curve; as a rule, active = well fitted inhibition curve with a large enough effect; inconclusive = small, poorly fitted or top-dose-only effect, or another doubt; inactive = no such curve, though single readings can be large or run the other way.
# Test: qHTS of GLP-1 Receptor Inverse Agonists: Cytotox Screen;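 note: loss of luciferase light is scored as toxicity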
# Details: HEK293 cAMP-luciferase reporter cells, luminescence, 24 h; series mostly up to 38.3 µM; activity change, negative = inhibition: at the top concentration
# Text: The overall goal of this project was to develop a novel assay for discovering small molecule ligands for class B1 G protein-coupled receptors (GPCRs). Very few agonists (or inverse agonists) with generally weak activity for this entire group of physiologically important receptors are known to date. To establish proof-of-principle that this critical bottleneck can be overcome with a suitable screening approach, our studies focused on the class B1 receptor for glucagon-like peptide-1 (GLP-1R), a potential therapeutic target for diabetes and neurodegenerative disease.
# The assay was developed using a cell-based functional readout. Toward this goal, stably transfected HEK293 cell clones were established that co-express (i) a cAMP-responsive luciferase reporter gene, and (ii) constitutively active GLP-1R that upon ligand interaction inhibit (inverse agonists) the luciferase activity. In addition, two control cell lines were developed: (i) one that express only the cAMP-responsive reporter gene to enable initial exclusion of GLP-1R independent effects of candidate probes; and (ii) one with the reported gene cloned with another constitutively active orphan receptor GPR119 to enable exclusion of GLP-1R independent inhibitor effects of candidate inverse agonists.
# To that end, this assay was optimized for 1536-well format and screened against the MLSMR. Then the same collection was run in this cytotoxicity assay where inhibition was the undesired outcome.
# NIH Molecular Libraries Probe Production Network [MLPCN]
# NIH Chemical Genomics Center [NCGC]
# PI Name: Martin Beinborn, Tufts Medical Center
# Six ul of cell suspension (200 cells/uL in DMEM + 10% Nu serum + 1% pen-strep) is dispensed in a white solid 1536-well plate. The plates are incubated for 12 hours at 37 deg C at 5% CO2 followed by addition of 23 nL compounds. After 24 hr incubation at 37 deg C and 5% CO2, 3 uL of luciferase assay detection reagent is added. A luminescence read is obtained on the PerkinElmer Viewlux after 12 min incubation at room temperature.
# % is set by controls: 0 for no effect and ±100 for the full control effect; potency is the fitted concentration of half-maximal effect.
Structure (SMILES),"activity change, negative = inhibition",Potency
Clc1ccc(CSc2nncn3c2cc2occc23)cc1,1.37%,
COc1ccc(C)cc1N(CC(=O)N1CCC(C)CC1)S(=O)(=O)c1ccc(C)cc1,-24.2%,
COc1ccc(-c2noc(CSc3nc4ccc(C)cc4[nH]3)n2)cc1,3.26%,
COC(=O)c1ccc(NC(=O)c2cccc3c2C(=O)N(C2CCCCC2)C3)cc1,-5.32%,
COc1c(Cl)cc(Cl)cc1C(=O)Nc1cccc2cccnc12,1.03%,
CCOc1cc(C2c3c(-c4ccc(Br)cc4)n[nH]c3C(=O)N2c2ccc(Cl)cc2)ccc1O (stereo not drawn),-25.1%,
O=C(c1ccc2c(c1)N(Cc1ccccc1)C(=O)c1ccccc1S2(=O)=O)N1CCCC1,-15.1%,
Cc1ccc(S(=O)(=O)c2nnn3c2nc(N2CCN(c4ccccc4F)CC2)c2cc(Cl)ccc23)cc1C,-2.54%,
Cc1ccc(CCNC(=O)c2ccc(CS(=O)(=O)Cc3cccc(C)c3)o2)cc1,6.21%,
CC1=NN(C(=O)CCc2ccccc2O)C(O)(C(F)(F)F)C1 (stereo not drawn),-13.2%,
CCN(CC(=O)NC(=O)NCc1ccccc1)Cc1nc2ccccc2c(=O)[nH]1,,6.31 µM (active)
CN(CC(=O)NCCN1CCOCC1)S(=O)(=O)c1ccc(F)cc1,-3.23%,
Cc1ccc(Cl)cc1NC(=O)/C(C#N)=C\c1cn(Cc2ccc(F)cc2)c2ccccc12,14.9%,
Cc1csc(NC(=S)Nc2cccc(Cl)c2)n1,,0.891 µM (active)
C/C(=N\NC(=O)c1ccc(C)cc1)C1C(=O)c2ccccc2C1=O,,4.47 µM (active)
O=C(Nc1ccc(Br)cc1)c1ccc(Br)c(S(=O)(=O)NCc2ccccc2)c1,-23.8%,
COc1cc(C(=O)N2CCN(C(=O)COc3cccc(C)c3)CC2)cc(OC)c1OC,-5.09%,
CCOC(=O)C1=CCC2C(=O)N(Cc3ccccc3)C(=O)C12 (stereo not drawn),0.313%,
O=S(=O)([N-]c1nc2ccccc2nc1-[n+]1ccc(Cc2ccccc2)cc1)c1ccc(Br)s1,,10 µM (active)
Cc1ccccc1-c1nc2cc(NC(=O)c3cccc(OCCC(C)C)c3)ccc2o1,-0.847%,
COc1cc(OC)cc(C(=O)NCCc2csc3nc(-c4ccccc4F)nn23)c1,-13.8%,
COCCNC(=O)CSc1c(C)cnc2c1c(=O)n(C)c(=O)n2C,5.33%,
COC(=O)c1sccc1S(=O)(=O)N(CC(=O)Nc1ccc(C)c(F)c1)c1ccc(C)c(C)c1,11%,
COc1ccc(-c2cc(C(F)(F)F)n3nc(-c4ccccc4)cc3n2)cc1OC,5.25%,

Structure (SMILES),"activity change, negative = inhibition",Potency
Cc1ccc(-n2ncc(C(=O)N(C)Cc3ccccc3)c2-n2cccc2)cc1,6.28%,
CCOc1ccc(NC(=O)c2cc3c(=O)n(Cc4cccs4)ccc3nc2C)cc1,-11.3%,
CCc1ccc(NC(=O)Cn2c(=O)n(CCC(=O)NCc3ccc4c(c3)OCO4)c(=O)c3ccccc32)cc1,1.24%,
N#C/C(=C\c1ccccc1F)c1nc2ccccc2c(=O)[nH]1,3.51%,
Fc1ccc(-c2nc(Nc3cccc(Cl)c3)nc3c2COc2ccccc2-3)cc1,26.4%,
Cc1c(CNC2CCCCC2)c(C(=O)O)c(C)n1Cc1cccc(Cl)c1,3.57%,
CC(C)N(Cc1ccccc1)C(=S)Nc1ccc(OC(F)F)cc1,-0.269%,
CCCCCc1c(-c2ccc(OC)c(OC)c2)ncn1CCc1ccccc1OC,-9.3%,
Cc1oc(C)c2c(=O)cc(-c3ccc4c(c3)OCO4)cc(OC(=O)c3ccc(Cl)cc3)c12,-2.3%,
O=C(/C(=C/c1cccc(Cl)c1)c1nc2ccccc2[nH]1)c1ccccc1,,10 µM (active)
CC1CCCCN1CC(=O)N1CCCc2c1c(=O)oc1ccc(OCc3ccccc3)cc21 (stereo not drawn),25.7%,
CCc1ccccc1N1CN(Cc2ccco2)CNC1=S,1.02%,
CC(=O)OC1=C(C(C)=O)N(Cc2ccccc2)S(=O)(=O)c2ccccc21,-4.82%,
O=C(NCC(c1ccc2c(c1)OCO2)N1CCN(c2ccccc2)CC1)C(=O)Nc1ccccc1F (stereo not drawn),15.1%,
CCCC(=O)Nc1ccc2oc(-c3ccc(O)c(Br)c3)nc2c1,1.34%,
Cc1ccc(NC(=O)C2CCN(S(=O)(=O)c3cc(-c4noc(C)n4)ccc3C)CC2)c(C)c1,1.29%,
COc1ccc(-c2nn3c(-c4ccc(OC)cc4)nnc3c3ccccc23)cc1,-20.7%,
CCC(Sc1nc2n[nH]c(C)c2c(=N)n1-c1ccccc1Cl)C(=O)N(CC)CC (stereo not drawn),-2.5%,
CCOc1ccc(NC(=O)CCc2c(C)nn(-c3ccc(N4CCCC4)nn3)c2C)cc1,2.64%,
CCOc1ccc(NC(=O)CN(Cc2ccccc2)S(=O)(=O)c2ccc(Cl)cc2)cc1,5.24%,
Cc1ccc2nc(COc3cccc(NC(=O)c4ccccc4Cl)c3)cc(=O)n2c1,-3.99%,
CC1=NN(C(=O)Cc2ccc(C)cc2)C(O)(c2cccnc2)C1 (stereo not drawn),-21.4%,
COc1ccc(C(F)(F)F)cc1NC(=O)c1sc2nc(-c3cccs3)ccc2c1N,42.7%,
Cc1ccc(C)c(N2CCN(C(=O)Cc3c(C(=O)O)c(C)cn3C)CC2)c1,-8.4%,
